These results are taken from PubChem BioAssay.

Assay [1] can be described thus: antimalarial activity against Dd2 strain (AID 2302;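 active = growth inhibition above 50% at the single 2 µM test dose, taken to imply half-maximal potency below 2 µM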;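 note: 0% = DMSO untreated growth and 100% = chloroquine plus artemisinin killed control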). The note with it: P. falciparum Dd2 in RBCs, LDH growth readout, 72 h; at 2 µM; stronger effect = higher value.
Assay [2] can be described thus: human hepatoma cell viability loss – ATP luminescence, cytotoxicity control for P. falciparum antimalarial project, primary screen (AID 2303;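 active = inhibition above 50%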;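 note: 0% = DMSO wells and 100% = digitonin-killed cells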). The settings on record: HepG2 viability, 24-48 h, at 10 µM, stronger effect = higher value.
In assay [3] the target is L-lactate dehydrogenase (Plasmodium falciparum (isolate CDC / Honduras)) (UniProt Q27743). Briefly: PfLDH activity inhibition – cell lysate, 3D7 strain, counter-screen for P. falciparum growth inhibition project (AID 2304).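 Note: 0% = vehicle and 100% = reference inhibitor.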 The settings on record: P. falciparum 3D7 crude extract, LDH APAD/NBT absorbance; at 2 µM; stronger effect = higher value. (In general: Counterscreens check selectivity or assay interference.)

The nature of assay [4]: inhibition of 3D7 malaria parasite growth – strain 3D7 (AID 2306).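 Note: 0% = DMSO wells and 100% = chloroquine plus artemisinin control wells.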 The settings on record: P. falciparum 3D7 erythrocytic growth, LDH absorbance, 72 h; at 2 µM; stronger effect = higher value.
Assay [5] addresses Calcium-dependent protein kinase 1 (Plasmodium falciparum (isolate 3D7)) (UniProt P62344). Briefly: PfCDPK1 kinase inhibitors, biochemical, TCAMS library (AID 1159585; cut-off not given, nearly all actives have IC50 up to about 0.98 µM;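 note: inhibitors leave more ATP so luminescence rises with inhibition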). The note with it: recombinant PfCDPK1, Kinase-Glo ATP depletion luminescence. On the technique in general: Kinase-Glo measures the ATP left after a reaction by luminescence.
Assay [6] has as its target Plasmodium falciparum protein kinase 6 (PK6, PF3D7_1337100) (UniProt Q8IDW1). Briefly: PfPK6 kinase inhibitors, biochemical, TCAMS library (AID 1159586). The settings on record: recombinant PfPK6, Kinase-Glo ATP depletion luminescence.
The target of assay [7] is Protein kinase 7 (PK7), Plasmodium falciparum 3D7 (PF3D7_0213400) (UniProt Q7YTF7). Briefly: inhibition of Plasmodium PK7 catalytic activity – biochemical, TCAMS antimalarial set, Kinase-Glo luminescence (AID 1159587). The note with it: recombinant PfPK7, Kinase-Glo ATP depletion luminescence.
For assay [8], the target named is Calcium-dependent protein kinase 4 (Plasmodium falciparum (isolate 3D7)) (UniProt Q8IBS5). Briefly: PfCDPK4 kinase inhibitors, biochemical, TCAMS library (AID 1159588; cut-off not given, nearly all actives have IC50 up to about 0.91 µM). The note with it: recombinant PfCDPK4, Kinase-Glo ATP depletion luminescence.
The test system of assay [9] is Hepatitis C virus NS3 helicase. Briefly: blockers of NS3h binding to ssDNA – biochemical, fluorescence polarization, LOPAC1280 library, primary screen (AID 687035; in the data active = inhibition above about 37%). The note with it: Purified HCV NS3 helicase, Cy5-dT15 ssDNA binding fluorescence polarization; stronger effect = higher value; concentration not given here. (In general: In fluorescence polarisation assays a small probe gives low polarisation when free and higher when bound to something large.)

Assay [10] is described as follows: compounds altering Cy5-DNA-NS3h complex signal – biochemical, LOPAC1280, artefact control for HCV NS3 helicase inhibitor project (AID 687037). The settings on record: Cy5-DNA-NS3h complex fluorescence interference counterscreen.
Assay [11] is described as follows: viability loss in pontine glioma line – cell-based, JHH-DIPG-1, MIPE4.0, CellTiter-Glo, qHTS, dose response (AID 1347062; cut-off not given, nearly all actives have AC50 up to about 27 µM;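 note: cells exposed to compound for two days before readout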). The note with it: JHH-DIPG-1 viability, CellTiter-Glo ATP luminescence.
Assay [12] in a line: viability loss in pontine glioma line – cell-based, SU-DIPG-IV, MIPE4.0, CellTiter-Glo, qHTS, dose response (AID 1347063; cut-off not given, nearly all actives have AC50 up to about 30 µM;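 note: compound exposure lasted 48 hours before the viability readout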). The settings on record: CellTiter-Glo ATP luminescence.
Assay [13] in a line: compounds altering HSF1 focus formation in cells – imaging, Selleck Cancer Library (AID 1347162; in the data active = plate-normalised HSF1 focus index below about 0.46). The note with it: human cells, HSF1 nuclear foci imaging, at 10 µM; SSMD: measured here: HSF1 foci SSMD mean; cell count: measured here: cell number; plate-normalised HSF1 focus index: stronger effect = lower value.
Assay [14] is described as follows: blockers of cellular phospholipid synthesis – cell-based, LOPAC library, screen 4, primary screen (AID 1347384). The note with it: animal cells, phospholipid biosynthesis inhibition screen; at 10 µM.
A short description of assay [15]: MELAS cybrid and Rieske KO viability enhancers – cell-based, MELAS cybrids, Rieske KO mouse fibroblasts, CellTiter-Glo, primary screen (AID 1508586;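 active = mean z-score across replicates of 1.96 or higher in either the MELAS or the Rieske mutant cell line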;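 note: z relative to plate mean and SD of compound and empty wells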). The settings on record: low glucose.
Assay [16] has as its target NAD(+) hydrolase SARM1 (Homo sapiens) (UniProt Q6SZW1). Briefly: blocking NAD cleavage by SARM1 SAM-TIR – cell lysate, NAD-Glo luminescence (AID 1508614;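 active = compound whose remaining NAD level is above about 45 nM, limit read from the data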;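 note: higher remaining NAD means stronger inhibition of SARM1 NADase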). The settings on record: SAM-TIR HEK293T lysate NADase, at 1 µM, stronger effect = higher value.
For assay [17], the system named is Aerobactin synthetase IucA (Klebsiella pneumoniae). Briefly: inhibition of K. pneumoniae IucA enzyme – biochemical, Tocris library, absorbance (AID 1345561).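 Note: 100% = enzyme without compound and 0% = no enzyme.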 The settings on record: purified IucA enzyme assay, absorbance (OD) read-out; stronger effect = lower value;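 tested at 8 µM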.

Where “and” joins values, the source holds several entries; their conditions need not be identical. Equal entries are not always repeated. Results filed as inconclusive are left out. For some of these results: Results with a measured potency or affinity are listed apart. Some compounds were tested as several samples or in several runs, with calls that do not always agree. Calls of active or inactive are those of the source. Unless noted, the rule behind the calls is not given here.

Calcium-dependent protein kinase 1 (Plasmodium falciparum (isolate 3D7)), sequence (P62344 whole entry, looked up): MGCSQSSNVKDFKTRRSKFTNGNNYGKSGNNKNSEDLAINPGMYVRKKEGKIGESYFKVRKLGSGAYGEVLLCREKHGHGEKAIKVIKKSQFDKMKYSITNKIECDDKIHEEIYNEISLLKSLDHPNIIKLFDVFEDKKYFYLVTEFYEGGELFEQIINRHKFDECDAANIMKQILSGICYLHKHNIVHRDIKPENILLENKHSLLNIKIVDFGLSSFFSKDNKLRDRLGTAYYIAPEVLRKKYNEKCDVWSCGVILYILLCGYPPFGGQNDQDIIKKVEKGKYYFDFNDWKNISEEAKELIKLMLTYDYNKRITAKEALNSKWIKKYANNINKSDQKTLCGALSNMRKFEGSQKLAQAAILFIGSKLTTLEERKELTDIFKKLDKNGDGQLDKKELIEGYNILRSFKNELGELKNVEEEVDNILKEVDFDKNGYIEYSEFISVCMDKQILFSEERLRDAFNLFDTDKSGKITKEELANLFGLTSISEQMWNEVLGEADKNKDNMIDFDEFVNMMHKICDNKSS
Protein kinase 7 (PK7), Plasmodium falciparum 3D7 (PF3D7_0213400), sequence (Q7YTF7 1-343): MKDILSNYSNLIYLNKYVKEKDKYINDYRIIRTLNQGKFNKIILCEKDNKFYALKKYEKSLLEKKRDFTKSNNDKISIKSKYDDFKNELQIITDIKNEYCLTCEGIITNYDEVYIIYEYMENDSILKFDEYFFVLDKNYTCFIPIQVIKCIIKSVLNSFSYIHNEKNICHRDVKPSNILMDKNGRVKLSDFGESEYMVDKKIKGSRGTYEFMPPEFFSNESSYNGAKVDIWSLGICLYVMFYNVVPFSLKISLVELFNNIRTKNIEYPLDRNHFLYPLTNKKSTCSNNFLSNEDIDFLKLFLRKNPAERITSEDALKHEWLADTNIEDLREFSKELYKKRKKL
L-lactate dehydrogenase (Plasmodium falciparum (isolate CDC / Honduras)), sequence (Q27743 whole entry, looked up): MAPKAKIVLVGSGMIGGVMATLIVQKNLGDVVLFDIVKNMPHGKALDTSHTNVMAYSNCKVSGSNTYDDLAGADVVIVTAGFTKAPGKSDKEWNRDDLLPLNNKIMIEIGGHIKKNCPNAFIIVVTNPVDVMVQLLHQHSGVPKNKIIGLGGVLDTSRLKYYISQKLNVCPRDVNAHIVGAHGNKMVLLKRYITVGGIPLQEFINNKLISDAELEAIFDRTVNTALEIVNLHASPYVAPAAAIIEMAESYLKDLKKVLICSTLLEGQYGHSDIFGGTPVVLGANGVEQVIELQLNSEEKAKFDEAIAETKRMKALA
Plasmodium falciparum protein kinase 6 (PK6, PF3D7_1337100), sequence (Q8IDW1 1-305): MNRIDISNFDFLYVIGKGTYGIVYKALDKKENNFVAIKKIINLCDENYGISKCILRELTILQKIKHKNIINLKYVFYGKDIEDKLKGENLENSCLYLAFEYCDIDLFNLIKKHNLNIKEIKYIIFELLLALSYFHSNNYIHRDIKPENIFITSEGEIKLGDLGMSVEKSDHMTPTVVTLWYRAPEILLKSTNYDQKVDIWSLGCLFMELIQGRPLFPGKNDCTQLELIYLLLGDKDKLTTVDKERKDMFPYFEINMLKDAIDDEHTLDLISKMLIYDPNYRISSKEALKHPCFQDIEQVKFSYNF
Calcium-dependent protein kinase 4 (Plasmodium falciparum (isolate 3D7)), sequence (Q8IBS5 whole entry, looked up): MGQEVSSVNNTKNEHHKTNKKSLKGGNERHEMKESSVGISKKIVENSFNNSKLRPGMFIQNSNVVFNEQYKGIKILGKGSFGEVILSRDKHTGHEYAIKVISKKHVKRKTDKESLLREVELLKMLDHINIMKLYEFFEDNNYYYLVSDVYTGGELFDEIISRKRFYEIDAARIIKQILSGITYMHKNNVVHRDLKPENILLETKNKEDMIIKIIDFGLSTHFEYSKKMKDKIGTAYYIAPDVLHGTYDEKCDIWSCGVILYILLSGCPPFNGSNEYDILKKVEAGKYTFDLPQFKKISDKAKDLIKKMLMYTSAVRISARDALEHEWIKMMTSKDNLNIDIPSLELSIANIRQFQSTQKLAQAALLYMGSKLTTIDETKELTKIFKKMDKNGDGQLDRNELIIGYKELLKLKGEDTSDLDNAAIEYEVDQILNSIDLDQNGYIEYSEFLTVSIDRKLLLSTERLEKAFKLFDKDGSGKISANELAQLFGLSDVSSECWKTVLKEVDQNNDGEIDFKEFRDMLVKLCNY
NAD(+) hydrolase SARM1 (Homo sapiens), sequence (Q6SZW1 whole entry, looked up): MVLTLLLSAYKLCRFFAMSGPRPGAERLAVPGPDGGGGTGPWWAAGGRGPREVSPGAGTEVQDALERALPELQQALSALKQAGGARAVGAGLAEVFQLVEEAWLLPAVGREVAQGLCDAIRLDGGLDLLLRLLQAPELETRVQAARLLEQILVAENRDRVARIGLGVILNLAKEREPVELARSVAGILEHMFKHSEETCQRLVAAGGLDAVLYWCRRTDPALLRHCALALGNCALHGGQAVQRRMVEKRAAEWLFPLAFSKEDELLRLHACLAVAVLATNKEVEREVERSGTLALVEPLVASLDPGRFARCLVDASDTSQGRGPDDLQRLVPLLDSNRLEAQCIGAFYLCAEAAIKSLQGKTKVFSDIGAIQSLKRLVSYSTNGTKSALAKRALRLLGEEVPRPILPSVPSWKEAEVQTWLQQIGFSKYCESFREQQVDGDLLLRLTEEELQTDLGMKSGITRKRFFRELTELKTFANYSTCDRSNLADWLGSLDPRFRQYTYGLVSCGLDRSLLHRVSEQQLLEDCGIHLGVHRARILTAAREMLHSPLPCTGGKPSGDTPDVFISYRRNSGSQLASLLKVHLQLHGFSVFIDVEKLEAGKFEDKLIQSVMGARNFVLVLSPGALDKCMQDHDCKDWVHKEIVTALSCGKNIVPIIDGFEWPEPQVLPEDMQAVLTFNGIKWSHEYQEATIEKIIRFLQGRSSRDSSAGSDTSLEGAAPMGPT

As a reminder, the inhibition is the change of the read-out against control, counted positive when it falls. For `O=C(/C=C/c1ccccc1O)NC1CCC(CN2CCC(c3c[nH]c4ccccc34)CC2)CC1` (centres undefined), the growth inhibition in assay [1] was 73% (active) and 45% (inactive); in assay [4], 101% (active) and 103% (active). In addition, the inhibition in assay [2] was 11% (inactive) and 22% (inactive); in assay [3], -1% (inactive) and 5% (inactive). Moreover, the result in assay [5], in assay [6], in assay [7] and in assay [8] was inactive.
Regarding `Cc1[nH]c2ccccc2c1C1=CCN(CCCCC2(C)C(=O)Nc3ccccc32)CC1` (centres undefined), the growth inhibition is 89% (active) in assay [1] and 94% (active) in [4]. Moreover, the inhibition in assay [2] was 8% (inactive); in assay [3], -4% (inactive). Moreover, the result in assay [5], in assay [6], in assay [7] and in [8] was inactive.
Consider `CCC(C)(C)N[C@@H](C)[C@@H](O)c1ccc(C(F)(F)F)cc1`, for which the growth inhibition was 90% (active) in assay [1] and 97% (active) in assay [4]. In [3], the inhibition is 2% (inactive). Also, the result in assay [5], in assay [6], in [7] and in assay [8] was inactive.
With `COc1ccc(OC)c([C@H](O)[C@@H](C)NCc2cc(Cl)ccc2O)c1`, the values for the growth inhibition in assay [1] and in assay [4] were 99% (active) and 97% (active), respectively. The inhibition in assay [2] was 11% (inactive); in assay [3], 4% (inactive). The result in assay [5], in assay [6], in assay [7] and in assay [8] was inactive.
For the molecule `COc1ccc(C(=O)c2ccc3[nH]cc(C4=CCN(C)CC4)c3c2)cc1`, the growth inhibition in assay [1] was 55% (active); in [4], 88% (active). Also, the inhibition in assay [3] is 4% (inactive). Also, the outcome in assay [5], in assay [6], in [7] and in assay [8] was inactive.
Broadly, the AC50 is the midpoint of the concentration-response curve, whichever way the signal moves. Take `CC(O)(CS(=O)(=O)c1ccc(F)cc1)C(=O)Nc1ccc(C#N)c(C(F)(F)F)c1` (centres undefined): the inhibition in assay [9] is 0% (inactive). In assay [10], the fluorescence ratio (interference) is 1 (inactive). The AC50 in [11] is 9.35 µM (active). Besides, in [12], the AC50 is 13.2 µM (active). In addition, in assay [13], the SSMD was found to be 2.85, the cell count is 7580 and the plate-normalised HSF1 focus index is 1.1 (inactive). In addition, the outcome in assay [14] was inactive. In addition, the z-score in [15] (MELAS cybrid survival, CellTiter-Glo 48 h, stronger effect = higher value) is -0.358 (inactive) and -0.11 (inactive) and 0.746 (inactive). For the same molecule, the z-score in assay [15] (Rieske KO mouse fibroblast survival, CellTiter-Glo 72 h) was 0.621 and -0.29 and 0.356. Further, the remaining NAD in assay [16] is 10 nM (inactive).
Regarding `NC(N)=NC(=O)Nc1ccc([N+](=O)[O-])c(Cl)c1`, the growth inhibition in assay [1] is 12% (inactive); in [4] it was 90% (active). Moreover, in [3], the inhibition was -10% (inactive). Further, the outcome in [5], in [6], in assay [7] and in [8] was inactive.
Turning to `C/C=C1\CN2CC[C@H]1C[C@@H]2[C@@H](O)c1ccnc2ccc(O)cc12`, the figures for the growth inhibition in assay [1] and in assay [4] were -1% (inactive) and 98% (active), respectively. Also, the inhibition in assay [2] was -10% (inactive); in assay [3], -4% (inactive). Moreover, the result in assay [5], in assay [6], in assay [7] and in assay [8] was inactive.
Broadly, the remaining activity is the signal under treatment as a percentage of the control signal. As for `CCOC(=O)c1cncn1[C@H](C)c1ccccc1`, the remaining activity in [17] was 122% (inactive). In assay [12], the molecule was called inactive. Moreover, the remaining NAD in assay [16] is 10 nM (inactive).
`CC(=O)Nc1ccc(OCCN(CC(F)(F)F)c2ccc(C#N)cc2C(F)(F)F)cc1`: the growth inhibition in [1] was 83% (active); in assay [4] it was 81% (active). Besides, the inhibition in [2] was -1% (inactive); in [3], 1% (inactive). For the same molecule, the result in assay [5], in assay [6], in [7] and in [8] was inactive.
Turning to `Cc1ccc(-n2nc(C)c3c2NC(=O)CSC3c2ccsc2)cc1` (centres undefined), the results for the growth inhibition in assay [1] and in [4] were 11% (inactive) and 97% (active), respectively. Moreover, the inhibition in assay [2] was -14% (inactive); in [3] it was 2% (inactive). Also, the outcome in assay [5], in assay [6], in assay [7] and in assay [8] was inactive.
Turning to `NCCc1ccccn1`, the remaining activity in [17] was 108% (inactive).
`Cc1ccc(/C=C/C(=O)NC2CCC(CN3CCC(c4c[nH]c5ccccc45)CC3)CC2)cc1C` (centres undefined): the growth inhibition is 71% (active) and 91% (active) in assay [1]; 100% (active) and 101% (active) in assay [4]. In addition, the inhibition is 23% (inactive) and 38% (inactive) in assay [2]; 8% (inactive) and 4% (inactive) in assay [3]. Also, the outcome in assay [5], in [6], in assay [7] and in [8] was inactive.
With `CC(=O)Nc1ccc2[nH]cc(C3CCN(CC4CCN(C(=O)/C=C/c5ccc(Cl)c(Cl)c5)CC4)CC3)c2c1`, the growth inhibition in assay [1] is 41% (inactive); in assay [4], 96% (active). Besides, the inhibition was 10% (inactive) in assay [2] and -1% (inactive) in assay [3]. The result in [5], in assay [6], in [7] and in assay [8] was inactive.
Turning to `CN(c1cc(NC(=O)c2ccc(F)cc2)ccn1)C1CCN(Cc2ccc(C#N)cc2)CC1`, the growth inhibition in [1] was 54% (active); in assay [4] it was 87% (active). The inhibition was 13% (inactive) in assay [2] and 2% (inactive) in assay [3]. In addition, the result in assay [5], in assay [6], in assay [7] and in assay [8] was inactive.
As for `Cc1[nH]c2c(C)cc(NS(C)(=O)=O)cc2c1C1CCN(CC2CCN(C(=O)/C=C/c3ccc(Cl)c(Cl)c3)CC2)CC1`, the growth inhibition in assay [1] was 99% (active); in assay [4], 100% (active). In addition, the inhibition in assay [2] was 33% (inactive); in assay [3], 1% (inactive). Moreover, the result in assay [5], in [6], in assay [7] and in assay [8] was inactive.
As to `CCCCCC(C)C(C)c1cc(O)c2c(c1)OC(C)(C)c1cnccc1-2` (centres undefined), the growth inhibition was 74% (active) in assay [1] and 94% (active) in assay [4]. For the same molecule, the inhibition in assay [2] was 7% (inactive); in [3], -3% (inactive). Besides, the outcome in [5], in assay [6], in assay [7] and in [8] was inactive.
